Source: PubChem BioAssay
The list is not random: actives were taken first. Their share in the collection is about 1.5%.
rTrxR1 inhibitor = rat TrxR1 inhibition; recombinant rTrxR1, NADPH fluorescence consumption, selenite substrate; 390,000 tested, 1% active; AID 588453; Potency, µM (doses to about 114 µM), actives largely listed as inhibitors; further: nearly all actives have a fitted effect of over 65% in size
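Rat TrxR1 (90 nM in the dispensed reagent) was pre-reduced with 400 uM NADPH for 5 min at room temperature, then incubated with compound for 15 min. After 400 uM selenite was added, NADPH fluorescence (Ex 340/Em 450 nm) was followed for 8 min.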
TrxR1 substrate = is turned over as a substrate by rat TrxR1 | O89049 | purified TrxR1 substrate turnover, NADPH consumption readout | Potency, µM (titrated, usually from 114 µM) | 390,000 tested, 0.01% active | AID 588456; further: nearly all actives have a fitted effect of over 50% in size
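Rat TrxR1, dispensed at 90 nM, was prereduced with 400 uM NADPH (final) for 5 min at ~22 deg C, then incubated with compound 15 min before 400 uM selenite. A first-read NADPH fluorescence drop versus no-compound background flagged substrates.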
Eya2 phos inh = blocks the phosphatase activity of human Eya2 | Potency, µM (top dose mostly 76.9 µM), hits mostly inhibitors | O00167 | 330,000 tested, 0.006% active | recombinant Eya2, OMFP fluorescence dephosphorylation (OMFP is methylfluorescein phosphate)
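Eya2 protein (added as 0.2 uM solution) was preincubated with compound for 10 min at ambient temperature in 50 mM HEPES pH 7.5, 50 mM NaCl, 5 uM MgCl2, 0.05% BSA, 1 mM DTT. OMFP (added at 50 uM) then reacted 10 min; fluorescence read at 485/525 nm.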
Coupling enz = counter-screen for Giardia aldolase inhibitors: coupling enzyme system. activity change, negative = inhibition, % at 58.2 µM, hits read low. coupling enzyme system counterscreen, AmpLite Red fluorescence. AID 2472. 290,000 tested, 0.67% active; in the data active means activity change below about -30%
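Fluorescence at 525 nm excitation and 598 nm emission measured inhibition of the coupled detection system without aldolase. Compounds (at 57.5 uM final) were preincubated 10 min at room temperature with coupling enzyme reagent before a 20 min substrate/AmpLite Red step.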
mIDH1 inhibitor = inhibitors of human mutant IDH1 R132H; IDH1-R132H enzyme, NADPH consumption, diaphorase/resazurin fluorescence; AID 602179; O75874; 390,000 tested, 0.093% active; Potency, µM (doses to about 76.6 µM), actives largely listed as inhibitors; further: nearly all actives have a fitted effect of over 65% in size
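IDH1-R132H (0.5 ug/mL) preincubated 30 min with compound, then NADPH (0.016 mM) and alpha-KG (2 mM) added; 80 min at RT, pH 7.5. Remaining NADPH coupled via diaphorase/resazurin to fluorescence (540/590 nm); concentration-response curves normalized to no-enzyme control.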
CASP1 redox cat = inhibits human caspase-1 in catalase buffer, redox counter-screen. Potency, µM (top dose mostly 57.5 µM), usual class: inhibitors. shares compounds with Coupling enz. AID 888. caspase-1 Ac-WEHD-AFC fluorescence rate, catalase buffer. 30 tested, under 10 active; active means well fitted inhibition curve with a large enough effect in the main read-out, with a control signal flat; inconclusive means small, poorly fitted or top-dose-only effect, or a change in a side signal; inactive means no such curve, though single readings can be large or run the other way
CASP1 inh CRC = confirmation of allosteric or competitive inhibitors of human caspase-1. shares compounds with Coupling enz. purified caspase-1, fluorogenic substrate cleavage. Potency, µM (highest dose often 57.5 µM), hits mostly inhibitors. 60 tested, 20% active. AID 896; active means well fitted inhibition curve with a large enough effect in the main read-out, with a control signal flat; inconclusive means small, poorly fitted or top-dose-only effect, or a change in a side signal; inactive means no such curve, though single readings can be large or run the other way
Casp7 confirm = confirmation of allosteric or competitive inhibitors of human caspase-7; shares compounds with Coupling enz; recombinant caspase-7, fluorogenic substrate cleavage; Potency, µM (titrated, usually from 57.5 µM), most hits filed as inhibitors; 60 tested, under 10 active; AID 897; active means well fitted inhibition curve with a large enough effect in the main read-out, with a control signal flat, not every such curve was filed as active; inconclusive means small, poorly fitted or top-dose-only effect, or a change in a side signal; inactive means no such curve, though single readings can be large or run the other way
CASP7 redox cys = inhibits caspase-7 in cysteine buffer, redox counter-screen; shares compounds with Coupling enz; caspase-7 enzyme with cysteine, fluorogenic substrate, redox counterscreen; Potency, µM (doses to about 57.5 µM), usual class: inhibitors; 60 tested, under 10 active; active means well fitted inhibition curve with a large enough effect in the main read-out, with a control signal flat; inconclusive means small, poorly fitted or top-dose-only effect, or a change in a side signal; inactive means no such curve, though single readings can be large or run the other way
CASP7 redox cat = caspase-7 inhibition with catalase present; shares compounds with Coupling enz; Caspase-7 Ac-DEVD-AFC fluorescence rate, catalase buffer; Potency, µM (doses to about 57.5 µM), most hits filed as inhibitors; 30 tested, under 10 active; active means well fitted inhibition curve with a large enough effect in the main read-out, with a control signal flat; inconclusive means small, poorly fitted or top-dose-only effect, or a change in a side signal; inactive means no such curve, though single readings can be large or run the other way
Casp1 cysteine = counter-screen for redox active caspase-1 inhibitors: cysteine buffer | shares compounds with Coupling enz | recombinant caspase-1, fluorogenic substrate, cysteine buffer | Potency, µM (titrated, usually from 57.5 µM), usual class: inhibitors | 60 tested, under 10 active | AID 929; active means well fitted inhibition curve with a large enough effect in the main read-out, with a control signal flat; inconclusive means small, poorly fitted or top-dose-only effect, or a change in a side signal; inactive means no such curve, though single readings can be large or run the other way
IDH1 autofl = interferes with resorufin fluorescence in IDH1 counter-screen; shares compounds with mIDH1 inhibitor; Resorufin detection reagent fluorescence interference, cell-free; inhibition of signal, % at 51.2 µM; 750 tested, under 10 active; AID 623980
IDH1 WT = selectivity of mutant IDH1 inhibitors: human wild-type IDH1; WT IDH1 enzyme, NADPH diaphorase/resazurin fluorescence; Potency, µM (series often up to 115 µM), most hits filed as inhibitors; 750 tested, 9% active; shares compounds with mIDH1 inhibitor; AID 623995; further: nearly all actives have a fitted effect of over 55% in size
mIDH1 confirm = confirmation of human mutant IDH1 inhibitors | AID 624002 | Potency, µM (titrated, usually from 76.6 µM), hits mostly inhibitors | shares compounds with mIDH1 inhibitor | IDH1 R132H enzyme, NADPH diaphorase/resazurin fluorescence | 750 tested, 83% active; further: nearly all actives have a fitted effect of over 50% in size
Hits are given with their value; i = inactive; ? = inconclusive; nt = no result shown. Unless noted, the call rests on the fitted dose curve; in most records, active means well fitted curve in the direction sought with a large enough effect; inconclusive means small, poorly fitted or top-dose-only effect, or another doubt; inactive means no such curve, though single readings can be large; an effect the other way counts as inactive or inconclusive.

SMILES | rTrxR1 inhibitor | TrxR1 substrate | Eya2 phos inh | Coupling enz | mIDH1 inhibitor | IDH1 autofl | IDH1 WT | mIDH1 confirm | others
C[C@]12Cc3cn4c(nc3C=C1CC[C@H]1[C@@H]2CC[C@@]2(C)[C@H]1CC[C@@]2(O)C#N)nc1ccccc14 | nt | nt | nt | nt | nt | nt | nt | nt | CASP1 inh CRC=?;Casp7 confirm=?;CASP7 redox cys=?;Casp1 cysteine=?
CCCCCc1nc2ccccc2c(=O)n1-c1ccc(C)cc1 | i | i | nt | nt | i | nt | nt | nt
CCOC(=O)c1c(/N=C/C2C(=O)NC(=S)NC2=O)sc(C)c1C | nt | nt | i | i | nt | nt | nt | nt
CN(CC(=O)O)C(=O)[C@H](Cc1ccccc1)NC(=O)[C@@H](CCCN=C(N)N)NC(=O)[C@@H](N)Cc1ccc(O)cc1 | nt | nt | nt | i | nt | nt | nt | nt
C[N+](C)(C)CCCl | nt | nt | nt | i | nt | nt | nt | nt
Cn1ncnc2c(=O)n(C)c(=O)nc1-2 | ? | 40µM | 20µM | -94 | i | nt | nt | nt | CASP1 redox cat=1.1µM;CASP1 inh CRC=2µM;Casp7 confirm=4µM;CASP7 redox cys=i;CASP7 redox cat=?;Casp1 cysteine=i
O=C(CN1CCOCC1)c1ccc2ccccc2c1 | ? | i | nt | nt | nt | nt | nt | nt
O=C(N/N=C/c1c(O)n(C2CCCCC2)c(=S)[nH]c1=O)c1ccccc1O | i | i | i | i | ? | i | i | 45µM
O=c1c2ccccc2nc(/C=C/c2cccnc2)n1Cc1ccccc1 | i | i | i | i | 41µM | i | 45µM | 25µM
CCN1C(=O)NC(=O)/C(=C\c2cn(CC(=O)O)c3ccccc23)C1=O | nt | nt | i | i | nt | nt | nt | nt
Cc1cc(C=C2C(=O)NC(=S)NC2=O)c(C)n1-c1ccc2c(c1)OCO2 | ? | i | i | i | 41µM | i | ? | 35µM
CCCCCc1nc2c(c(=O)c3ccccc3n2C)c(=O)n1C1CCCCCC1 | i | i | i | i | 10µM | i | 35µM | 5µM
CC(C)C[C@H](NC(=O)[C@H](Cc1ccccc1)NC(=O)CNC(=O)[C@@H](COC(C)(C)C)NC(=O)[C@@H](N)Cc1ccc(O)cc1)C(=O)N[C@H](C(=O)O)[C@@H](C)OC(C)(C)C | nt | nt | nt | i | nt | nt | nt | nt
COCCCn1c(N)c(C(=O)Nc2sc3c(c2C(=O)OC)CCCC3)c2nc3ccccc3nc21 | i | i | ? | i | ? | i | i | ?
FC(F)(F)c1ccc2c(c1)N(CCCN1CCN(CCCl)CC1)c1ccccc1S2 | i | i | i | i | 37µM | i | i | 8.9µM
COCCNC(=O)c1c(N)n(Cc2ccco2)c2nc3ccccc3nc12 | i | i | i | i | i | nt | nt | nt
COCCCNC(=O)c1c(NC(=O)c2ccccc2Cl)n(Cc2ccccc2)c2nc3ccccc3nc12 | i | i | i | i | i | nt | nt | nt
CN(C)C(=O)Oc1ccc(C(=O)c2ccccc2)cc1 | i | i | i | i | i | nt | nt | nt
CCC(=O)Oc1ccc(C(=O)Nc2cccc(C(=O)c3ccccc3)c2)cc1 | i | i | i | i | 26µM | i | i | 10µM
CCOC(=O)c1c(-n2c(C)cc(C=C3C(=O)NC(=O)NC3=O)c2C)sc2c1CCCC2 | i | i | i | i | 18µM | i | 28µM | 11µM
CCCCC/C=C\C/C=C\CCCCCCCCCC(=O)NCCc1ccc(O)c(O)c1 | nt | nt | nt | i | nt | nt | nt | nt
COc1cc2c(cc1O)-c1c(O)c(OC)cc3c1[C@H](C2)N(C)CC3 | nt | nt | nt | i | nt | nt | nt | nt | CASP1 inh CRC=i;Casp7 confirm=i;CASP7 redox cys=i;Casp1 cysteine=i
